Results reported in PubChem BioAssay AID463173 (ICCB-Longwood Screening Facility, Harvard Medical School, 2010).
In all, about 52,000 compounds went through this assay and about 4,300 (8.3%) were called active. Rule as the data show it: active = survival mostly below about 52% (no sharp cut-off); inactive = mostly above about 56%. The list comes from a sample in which actives are over-represented; it also holds similar structures and randomly drawn compounds.

tested on: DeltatarO mutant; assay: growth inhibition of S. aureus wild type versus tarO mutant, primary screen, teichoic acid synthesis inhibitors, RN4220, OD600 (AID 463173); settings: OD600, 18 h, hits give low values, screened at 18.75 µg/mL (by protocol)

Structure (SMILES) | survival
O=C(CN1C(=O)COc2ccc(S(=O)(=O)N3CCCC3)cc21)N1CCN(c2cccc(C(F)(F)F)c2)CC1 | 79% (inactive)
Fc1ccc(CNCc2ccccc2)cc1 | 99% (inactive)
CCc1ccc(NC(=O)Cn2c(=O)n(CCCC(=O)NCCc3ccc(OC)c(OC)c3)c(=O)c3ccccc32)cc1 | 77% (inactive)
COC(=O)c1ccc([C@@H]2Nc3c(cccc3C(F)(F)F)[C@@H]3C=CC[C@@H]32)cc1 | -3% (active)
Cc1ccc(CNC(=O)CCN2C(=O)COc3ccc(C)cc32)cc1 | 50% (active)
COc1ccc(Cl)cc1NC(=O)CSc1nnc(C)n2c1cc1sccc12 | 68% (inactive)
Cc1cccc(NC(=O)c2c(C)oc3ncn(CC(C)C)c(=O)c23)n1 | 72% (inactive)
CN1C(=O)Cc2cc(S(=O)(=O)CCC(=O)N3CCN(c4cccc(Cl)c4)CC3)ccc21 | 62% (inactive)
Cc1ccccc1C(=O)Nc1cccc(-c2nc3cccnc3s2)c1 | 81% (inactive)
CCSc1nc2c([nH]c3ccccc32)c(=O)n1CC | 68% (inactive)
C=CCn1c(C(NC(=O)c2ccc(Cl)cc2Cl)C(C)C)n[nH]c1=S (stereo not drawn) | 81% (inactive)
COc1ccc(-c2cn3c(n2)sc2cc(C(=O)NCCc4ccccc4)ccc23)cc1 | 86% (inactive)
CCCCn1c(SCC(=O)c2ccccc2)nc2sc3c(c2c1=O)CCCC3 | 44% (active)
Cc1ccc(C(=O)COC(=O)CCCC(=O)Nc2cc(C(F)(F)F)ccc2Cl)cc1C | 54% (inactive)
COc1ccccc1C(=O)Nc1cc2c(cc1N1CCCCC1)n(C)c(=O)n2C | 78% (inactive)
COc1ccc(N2CCN(c3ncnc4c3cnn4C)CC2)cc1 | 75% (inactive)
COc1ccc(NC(=O)CCc2c(C)nn(-c3ccc(N4CCCCC4)nn3)c2C)cc1Cl | 87% (inactive)
Cc1ccc(-c2nnc(NC(=O)c3ccc4c(c3)OCCO4)o2)c(C)c1 | 96% (inactive)
COc1ccc2c(CNCc3cccs3)c(C(=O)O)n(Cc3ccc(C)cc3)c2c1 | 77% (inactive)
CCOc1ccccc1NC(=O)CN1c2ccccc2S(=O)(=O)c2ccccc21 | 37% (active)

Structure (SMILES) | survival
CC1(C(=O)NC2CCCCC2)Cc2ccccc2C(=O)N1Cc1ccc(Cl)cc1 (stereo not drawn) | 92% (inactive)
Cc1ccc(N2C(=O)CS(=O)(=O)C23C(=O)N(Cc2ccccc2F)c2ccccc23)cc1Cl (stereo not drawn) | 60% (inactive)
CCN(CC)c1ccc(NC(=O)CCS(=O)(=O)c2cccc3nsnc23)c(C)c1 | 44% (active)
CCCc1nn2c(=O)cc(COC(=O)c3cccc(NC(=O)c4ccc(OCC)cc4)c3)nc2s1 | 0% (active)
O=C(NCc1ccccc1)C1CCN(c2ncnc3c2nc2n3CCCCC2)CC1 | 84% (inactive)
CCCN1C(=O)C(Cc2nc3ccccc3c(=O)n2-c2cccc(C)c2)c2ccccc21 (stereo not drawn) | 36% (active)
O=S(=O)(c1ccc(Cl)cc1)c1nc(-c2ccccc2)oc1N1CCN(c2ccccc2)CC1 | 86% (inactive)
Cc1ccc(C)c(NC(=O)C(c2ccccc2)N2Cc3ccccc3C2=O)c1 (stereo not drawn) | 117% (inactive)
COCCCn1c(SCC(=O)Nc2ccc(F)cc2)nc2c(sc3ccccc32)c1=O | 81% (inactive)
CCN1CCN(c2cc(C)c3cc(NC(=O)c4cccc(Cl)c4)ccc3n2)CC1 | 23% (active)
Cc1c(CC(=O)NCCc2ccccc2F)c(=O)oc2cc(O)c(Cl)cc12 | 59% (inactive)
CCc1ccc(S(=O)(=O)c2cn(CC)c3cc(N4CCCCC4)c(F)cc3c2=O)cc1 | 83% (inactive)
CCOc1ccc(Cc2nc(C)c(CC(N)=O)c(=O)[nH]2)cc1 | 71% (inactive)
CCOC(=O)N1CCN(C(=O)CN(c2cc(C)ccc2OC)S(=O)(=O)c2ccc(C)cc2)CC1 | 87% (inactive)
CCOC(=O)N1c2ccccc2Sc2ccccc21 | 98% (inactive)
CCOc1ccc(-c2nonc2NC(=O)c2ccccc2C)cc1 | 107% (inactive)
COc1ccccc1C(=O)NCCn1cc(SCC(=O)Nc2ccccc2F)c2ccccc21 | 55% (inactive)
O=C1CN(C(=O)Nc2ccccc2Cl)C(c2ccccc2)c2c(sc3c2CCCC3)N1 (stereo not drawn) | 73% (inactive)
COc1ccc(Cc2nc3ccc(C(=O)NCCc4ccc(Cl)cc4)cc3o2)cc1 | 75% (inactive)
CCn1c(=O)cc(OCC(=O)Nc2ccc(C)c(F)c2)c2ccccc21 | 60% (inactive)

Structure (SMILES) | survival
Cc1oc(-c2ccc(Cl)cc2)nc1CS(=O)CC(=O)N1CCN(c2cccc(C(F)(F)F)c2)CC1 (stereo not drawn) | 99% (inactive)
CCN(CC)c1nn2c(=O)c(C(=O)NCc3ccc(OC)cc3OC)cnc2s1 | 75% (inactive)
CCN(Cc1ccccc1)C(=O)C1CCN(S(=O)(=O)c2ccc3c(c2)CCCN3C(C)=O)CC1 | 80% (inactive)
Cc1cc(C)c2c(=O)cc(CSCC(=O)Nc3ccccc3Cl)[nH]c2c1 | 90% (inactive)
COc1cc(NC(=O)Cn2nc(C(F)(F)F)c3c2CCCC3)c(OC)cc1Cl | 78% (inactive)
Cn1c(/C(C#N)=C/C2CC=CCC2)nc2ccccc21 (stereo not drawn) | 78% (inactive)
O=S(=O)(c1ccc(Cl)cc1)c1nc(-c2ccco2)oc1SCc1ccccc1F | 62% (inactive)
COc1ccc(-c2nc3c(C#N)c[nH]n3c2NC2CCCC2)cc1 | 56% (inactive)
O=C(COc1ccc(Cl)cc1)OCc1cc(=O)n2nc(-c3cccs3)sc2n1 | -4% (active)
Cc1ccsc1CN(C(=O)COc1ccccc1Cl)C1CCS(=O)(=O)C1 (stereo not drawn) | 86% (inactive)
Cc1cccc(N2CCN(C(=O)CN3C(=O)COc4ccc(S(=O)(=O)N5CCCC5)cc43)CC2C)c1 (stereo not drawn) | 77% (inactive)
CCOC(=O)c1c(-c2ccccc2)oc2ccc(N(C(C)=O)S(=O)(=O)c3ccc(C)cc3)cc12 | 62% (inactive)
Oc1c(C(c2ccc(Cl)cc2)N2CCC3(CC2)OCCO3)sc2nc(-c3ccco3)nn12 (stereo not drawn) | 32% (active)
Cc1ccccc1NC(=O)N1CCCC(c2nc(-c3ccc(F)cc3)no2)C1 (stereo not drawn) | 93% (inactive)
CCOc1ccc(N2CC(c3nc4ccccc4n3Cc3cccc(C)c3)CC2=O)cc1 (stereo not drawn) | 42% (active)
CCOc1ccccc1C1C(C(=O)Nc2ccccc2OC)=C(C)Nc2nc3ccccc3n21 (stereo not drawn) | 59% (active)
COc1ccc2c(c1)CCc1c(C(=O)Nc3cnn(Cc4ccc(Cl)cc4Cl)c3)noc1-2 | 142% (inactive)
Cc1cc(C)cc(NC(=O)CCCc2nc(-c3ccccc3Cl)no2)c1 | 89% (inactive)
